# Compounds with a hit are over-represented: about 8.1% of the library has one in this group of screens.
# ELG1 DNA repair: blocks ELG1-dependent DNA repair in HEK293T cells; HEK293T ELG1-luciferase reporter, luminescence, 16 h; DNA damage induced by 5-fluorouridine; AID 504467; Potency, µM (top dose mostly 46.1 µM), for the others: at the highest dose activity change, negative = inhibition, usual class: inhibitors; 330,000 tested, 2.3% active; further: on the % scale 0 is the no-effect control and ±100 the full control effect; nearly all actives have a fitted effect of over 55% in size
#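 Reporter activity after DNA damage by 5-fluorouridine is monitored. Compound-treated cells incubate 16 hr at 37 °C, then ONE-Glo is added for 30 min before luminescence reading.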
# MCF10A rereplic: DNA re-replication induction in MCF 10a cells; MCF 10A DNA re-replication, Hoechst nuclear intensity, 48 h; AID 624296; 350,000 tested, 2.9% active; Potency, µM (doses to about 46.1 µM), for inactives: top-dose activity, positive = re-replication, hits mostly activators; further: % of control where 0% means no effect; nearly all actives have a fitted effect of over 50% in size
# SW480 rereplic: DNA re-replication induction in SW480 cells; SW480 DNA re-replication, Hoechst DNA content imaging, 48 h; Potency, µM (doses to about 46.1 µM), inactives show at the top dose re-replication activation, most hits filed as activators; 340,000 tested, 1.8% active; AID 624297; further: % of control where 0% means no effect; nearly all actives have a fitted effect of over 55% in size
#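 Treated cells incubate 48 hr (37 C, 5% CO2), are stained 40 min with Hoechst, and nuclear fluorescence is enumerated; a rise in nuclei with high DNA signal marks re-replication.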
# KB-3-1 tox: kills parental KB-3-1 adenocarcinoma cells. KB-3-1 viability, CellTiter-Glo ATP luminescence, 72 h. Potency, µM (titrated, usually from 46.1 µM), hits mostly cytotoxic. 400,000 tested, 1.4% active; further: on the % scale 0 is the no-effect control and ±100 the full control effect; nearly all actives have a fitted effect of over 60% in size
#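 Using CellTiter-Glo luminescence, growth of non-resistant KB-3-1 adenocarcinoma cells is assessed 72 h after pin-tool compound addition at 37 °C. Normalized responses across the concentration series yield fitted curves.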
# KB-V1 MDR tox: KB-V1 MDR subline cytotoxicity; KB-V1 MDR cells viability, CellTiter-Glo, 72 h; Potency, µM (titrated, usually from 46.1 µM), usual class: cytotoxic; 400,000 tested, 3.4% active; further: on the % scale 0 is the no-effect control and ±100 the full control effect; nearly all actives have a fitted effect of over 60% in size
#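 Cytotoxicity toward P-gp-expressing KB-V1 cells was determined as loss of CellTiter-Glo luminescence after 72 h at 37 degrees C. Compounds were tested in quantitative HTS format across a concentration range, with curves fitted to normalized data.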
# * hit, by the source's call; i = inactive; u = inconclusive; x = no result given; [ ] = another dose, or the depositor's remark. The call rests on the fitted dose curve; in most records, active means well fitted curve in the direction sought with a large enough effect; inconclusive means small, poorly fitted or top-dose-only effect, or another doubt; inactive means no such curve, though single readings can be large; an effect the other way counts as inactive or inconclusive. Potency means the concentration at half of the fitted maximal effect.
SMILES,ELG1 DNA repair,MCF10A rereplic,SW480 rereplic,KB-3-1 tox,KB-V1 MDR tox
Cn1c2ccc(F)cc2c2ncn(Cc3ccco3)c(=O)c21,u,u,0%,i,4.1µM*
CCc1cc(/C=C/c2ccnc3ccccc23)ccc1N(C)C,x,x,x,6.5µM*,u
C(=C\c1c[nH]c2ccccc12)/c1nccc2ccccc12,x,x,x,i,i
CCC(NC(=O)c1cccc(Cn2nc(C)c([N+](=O)[O-])c2C)c1)c1ccc(C(C)C)cc1 (stereo unspecified),-6%,4%,-5%,i,2.9µM*
COc1ccc2nc(Nc3nc(CSc4nnnn4-c4ccccc4)cc(=O)[nH]3)nc(C)c2c1,-17%,-1%,-3%,u,16µM*
Cc1nn(-c2ccccc2)c2nc(C(F)(F)F)[nH]c(=O)c12,-5%,17%,-5%,i,i
CC1(C)[C@@H](O)CC[C@]2(C)[C@H]3C(=O)C=C4[C@@H]5C[C@@](C)(C(=O)O)CC[C@]5(C)CC[C@@]4(C)[C@]3(C)CC[C@@H]12,5%,-37%,-11%,i,i
O=C(NC1CCCCC1)N1CCCC(c2nc(-c3ccc(S(=O)(=O)N4CCCC4)cc3)no2)C1 (stereo unspecified),u,6%,-1%,u,3.7µM*
CCC(C)Sc1ccc(-c2nc3ccc(C)cn3c2NC2CCCCC2)cc1 (stereo unspecified),1%,u,-22%[9.22 µM],i,u
COc1ccccc1CN(Cc1cc2cc3c(cc2[nH]c1=O)OCCO3)Cc1nnnn1Cc1ccco1,21µM*,7%,4%,i,i
CN(C(=O)C(C)(C)C)C1c2c(ccc3ccccc23)OCC1CO (stereo unspecified),-10%,4%,3%,i,i
COc1cc(C(=O)O/N=C2\C=CC(=O)C=C2C)cc(OC)c1OC,2%,22%,20%,i,i
CC(NC(=O)Nc1nnc(C(F)(F)F)s1)(C(F)(F)F)C(F)(F)F,5.2µM*,12µM*,u,13µM*,i
C=CCN(c1ccc(OC)cc1)S(=O)(=O)c1ccc(Cl)c(C(=O)OCC(=O)c2c(N)n(C)c(=O)n(C)c2=O)c1,x,15%,-7%,i,16µM*
COc1ccc(CC(=O)Nc2nncs2)cc1OC,u,-8%,8.2µM*,i,i
Cc1cc(C)c(NC(=O)/C=C\C(=O)O)c([N+](=O)[O-])c1,-6%,15%,0.16µM*,i,i
CN(C)CC(O)COC(c1ccccc1)c1ccccc1 (stereo unspecified),5%,2%,-13%,i,i
Clc1ccc(CN2CCN(c3ncccn3)CC2)c(Cl)c1,3%,23µM*,u,i,i
CCN1C=CC(=C2C(=O)c3ccccc3C2=O)C=C1,u,5%,-6%,15µM*,8.2µM*
Cn1nnnc1Sc1ncnc2scc(-c3cccc4c3sc3ccccc34)c12,u,u,u,21µM*,u
COCCn1c(SCC(=O)Nc2cccnc2Cl)nc2cc(Cl)ccc2c1=O,u,8%,-3%,i,u
Cn1c(=O)n(C)c2cc([N+](=O)[O-])c(N3CCN(S(=O)(=O)c4ccccc4)CC3)cc21,12µM*,19%,0%,u,2.9µM*
COc1nc(Nc2ccccc2F)nc(OC)n1,8%,-8%,u,u,u
COCCNC(=O)C1(C)CCN(C(=O)C2(c3ccc(Cl)cc3)CCCC2)C1 (stereo unspecified),x,x,x,i,i
Cc1ccc(-c2nn(C)c(=O)c3ccccc23)cc1CNC(=O)c1ccccc1,16µM*,-6%,4%,i,u
COc1ccc(-c2oc(NC(=O)CSc3ncn[nH]3)c(C#N)c2-c2ccc(OC)cc2)cc1,u,14µM*,35µM*,i,i
CCOc1ccc(NC(=O)C2CCN(S(C)(=O)=O)CC2)cc1,8%,0.92µM*,u,i,u
COc1ccc(N(C)S(=O)(=O)c2cccc(C(=O)Nc3nc(C)c(C(C)=O)s3)c2)cc1,10µM*,0%,-16%,i,i
